# From PubChem
# Sampled rows, rich in hits. Any-hit rate of the full collection: about 11%.
# OTUD3 block: inhibitors of human OTUD3 deubiquitinase; purified OTUD3, Ub-rhodamine fluorescence, 2 h; inhibition, % at 25 µM; Q5T2D3; 47,000 tested, 0.7% active
# USP17 inh: human USP17-like deubiquitinase inhibition. inhibition, % at 50 µM. 47,000 tested, 6.5% active. A8MUK1. purified USP17, Ub-rhodamine cleavage fluorescence, 3 h
# USP30 inh: blocks human USP30 ubiquitin-rhodamine cleavage. Q70CQ3. purified USP30, Ub-rhodamine cleavage fluorescence. inhibition, % at 25 µM. 47,000 tested, 5.3% active
# USP28 block: blocks human USP28 ubiquitin-rhodamine cleavage. Q96RU2. purified USP28, Ub-rhodamine cleavage fluorescence, 30 min. inhibition, % at 25 µM. 47,000 tested, 3% active. AID 1645857
# Target sequence (Q96RU2 whole entry, looked up): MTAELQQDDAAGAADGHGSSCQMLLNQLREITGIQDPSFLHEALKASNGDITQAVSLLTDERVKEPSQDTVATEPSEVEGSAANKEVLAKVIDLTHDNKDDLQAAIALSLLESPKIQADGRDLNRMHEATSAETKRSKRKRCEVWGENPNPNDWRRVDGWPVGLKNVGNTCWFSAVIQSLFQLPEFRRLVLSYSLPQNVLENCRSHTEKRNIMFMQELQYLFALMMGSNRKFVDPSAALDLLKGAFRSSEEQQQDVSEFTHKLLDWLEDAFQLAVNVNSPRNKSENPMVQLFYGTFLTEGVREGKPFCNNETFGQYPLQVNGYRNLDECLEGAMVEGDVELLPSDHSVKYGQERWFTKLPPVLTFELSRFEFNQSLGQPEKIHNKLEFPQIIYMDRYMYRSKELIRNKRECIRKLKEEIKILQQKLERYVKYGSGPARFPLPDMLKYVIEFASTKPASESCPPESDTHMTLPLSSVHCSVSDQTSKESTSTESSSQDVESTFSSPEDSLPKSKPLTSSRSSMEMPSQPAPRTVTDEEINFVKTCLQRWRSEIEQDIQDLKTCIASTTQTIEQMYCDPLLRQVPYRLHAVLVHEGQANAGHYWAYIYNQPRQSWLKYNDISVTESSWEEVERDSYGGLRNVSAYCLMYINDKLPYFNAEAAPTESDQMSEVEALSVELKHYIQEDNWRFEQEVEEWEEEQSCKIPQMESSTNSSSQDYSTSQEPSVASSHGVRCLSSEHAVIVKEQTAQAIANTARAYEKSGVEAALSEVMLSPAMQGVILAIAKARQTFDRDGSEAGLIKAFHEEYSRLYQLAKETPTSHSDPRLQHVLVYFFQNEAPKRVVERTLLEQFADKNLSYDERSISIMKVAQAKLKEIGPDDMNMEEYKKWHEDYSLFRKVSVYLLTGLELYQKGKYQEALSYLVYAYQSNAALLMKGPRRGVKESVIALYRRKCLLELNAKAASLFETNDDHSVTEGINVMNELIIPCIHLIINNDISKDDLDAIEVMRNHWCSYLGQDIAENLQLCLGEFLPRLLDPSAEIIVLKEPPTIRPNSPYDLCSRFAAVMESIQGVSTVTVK
# Numbers without * were called inactive; . = not tested or not shown. Cut-off read from the data, not from the text of the source: active = inhibition above about 30%; inactive = the rest.
SMILES,OTUD3 block,USP17 inh,USP30 inh,USP28 block
O=C(Cn1c(=O)c2ccccc2c2ccccc21)Nc1ccc2c(c1)OCO2,33*,53*,82*,31*
Cc1oc(-c2ccc(C(=O)NCC3COCCO3)cc2)nc1CN1CCc2ccccc21 (stereo not drawn),-26,-9,-51,57*
O=C(CSc1nc2ccccc2n1S(=O)(=O)c1ccc(Br)cc1)Nc1ccc([N+](=O)[O-])cc1Cl,15,-10,-48,54*
Cc1cc(C)c(C#N)c(SCC(=O)Nc2ccc3c(c2)OCO3)n1,1,20,19,10
O=C1CC(C(=O)Nc2cccc(Br)c2)c2ccc(F)cc2N1 (stereo not drawn),10,11,11,39*
COc1ccc(OC)c(NC(=O)C2Oc3ccccc3NC2=O)c1 (stereo not drawn),-8,-11,0,51*
O=C(CCc1c[nH]c2ccccc12)OCC(=O)c1cc2c3c(c1)CC(=O)N3CCC2,0,62*,.,.
COc1ccc(S(=O)(=O)c2cnc3cc(OC)c(OC)cc3c2NCc2ccccc2)cc1,-6,0,-1,-6
Cc1ccc(C)c(S(=O)(=O)N2CCN(c3ccc4nnc(-c5ccco5)n4n3)CC2)c1,23,63*,41*,46*
Cn1ccc(C2CCCCCN2C(=O)c2ccco2)n1 (stereo not drawn),-11,0,-4,-10
CCc1ccc(-c2cc3c(=O)n(Cc4nc(-c5ccccn5)no4)ccn3n2)cc1,-11,31*,-95,-7
CCc1ccc(CN(C)C(=O)c2ccc(NS(=O)(=O)c3ccc(F)c(F)c3)cc2)cc1,9,27,41*,24
COc1cccc(NC(=O)Nc2ccc(CCc3nc4ccccc4[nH]3)cc2)c1,-4,42*,8,66*
Cc1ccc(OCCNC(=O)c2cc(=O)[nH]c3ccccc23)cc1,0,43*,-2,2
COc1ccc(-c2n[nH]c3c2CN(C(=O)/C=C/c2cc(OC)c(OC)c(OC)c2)CC3)cc1,-9,-14,-26,-17
O=C(CSc1ncnc2c1oc1ccccc12)Nc1ccccc1F,-4,43*,.,.
c1cnc(-c2nc(-c3ccc(-c4csc(C5CC5)n4)cc3)no2)cn1,-54,-68,-245,-55
COc1ccc(/C=C/C(=O)Nc2cccc(C3OCCCO3)c2)cc1OC,-6,-2,-10,18
CC1(c2ccco2)NC(=O)N(CC(=O)Nc2ccc(N3CCCCCC3)cc2)C1=O (stereo not drawn),-3,44*,-7,0
NS(=O)(=O)c1ccc(NS(=O)(=O)c2ccc(NC(=O)Nc3ccc(Cl)cc3)cc2)cc1,20,41*,49*,75*
c1ccc(-c2n[nH]c(C3CCCN3)n2)cc1 (stereo not drawn),3,-10,-2,-4
CCOc1ccccc1C(=O)Oc1ccc2c(C)cc(=O)oc2c1,2,59*,31*,8
O=C(c1ccc(N2CCc3ccccc32)s1)N1CCC(N2CCCCC2)CC1,8,46*,1,35*
CCn1c(=O)c(C(=O)N2CCN(c3ccccc3C)CC2)nc2cccnc21,6,0,0,-2
O=C(OCC(=O)N1CCc2ccccc21)c1cc([N+](=O)[O-])ccc1NCCO,8,60*,.,.
SMILES,OTUD3 block,USP17 inh,USP30 inh,USP28 block
O=C(Nc1cccnc1)c1[nH]nc2c1COc1ccccc1-2,-48,-62,-223,-18
O=C(CCCn1c(=O)c2ccccc2n(CC(=O)N2CCN(c3ccccc3)CC2)c1=O)NCc1ccco1,6,.,-18,-4
Cc1ccccc1Cc1nc(-c2ccnc(N3CCOCC3)c2)no1,9,9,13,32*
NC(=O)c1cccc(Nc2nc(C(F)(F)F)nc3ccccc23)c1,0,6,-3,8
COc1ccc(NC(=O)CSc2nnc3n(-c4ccccc4)c(=O)c4c5c(sc4n23)CN(C)CC5)cc1,-2,-4,-5,17
Cn1c2ccccc2c(=O)c2c(=O)n(-c3ccccc3)c(-c3ccc(F)cc3)nc21,-1,43*,4,-9
COc1ccc(OCC(=O)N2CCC(c3nc4ccccc4cc3C(N)=O)CC2)cc1,0,-11,-18,-4
O=C(c1ccco1)N1CCC2(CC1)CC1(CO2)Nc2ccccc2-n2cccc21 (stereo not drawn),-1,80*,-26,19
O=C(COC(=O)c1cc(Cl)ccc1O)Nc1ccc2c(c1)OCCO2,16,60*,19,14
Cc1ccc(CNC(=O)Cn2c(=O)c3sccc3n(CC(=O)Nc3ccc4c(c3)OCCO4)c2=O)cc1,-8,60*,.,.
c1ccc(-n2nnc(-c3noc(-c4ccco4)n3)c2-c2ccncc2)cc1,5,17,18,4
CCOC(=O)c1ccc(-c2cccc(C(F)(F)F)c2)nc1C,14,9,6,2
COc1ccc(C)cc1NC(=O)CN1CCC(Cc2ccccc2)CC1,16,21,18,2
Cc1ccc(NC(=O)c2ccc(N3C(=O)C(C)CS3(=O)=O)cc2)cc1C (stereo not drawn),7,15,5,7
O=C(NCc1ccc(F)cc1)c1ccc(N2CCCC2)nn1,7,33*,1,14
COc1ccc(CCNC(=O)Cn2cncn2)cc1OC,-2,-2,4,-8
Cc1nccnc1CCC1COCCN1C(=O)c1n[nH]c2ccccc12 (stereo not drawn),-22,-29,-68,-25
CC(C)CCNC(=O)c1ccc2c(=O)nc3c(-c4ccccc4F)n[nH]n3c2c1,6,8,3,7
COc1ccccc1CN(C(=O)c1ccco1)C(C(=O)NC1CCCC1)c1ccc(Cl)cc1 (stereo not drawn),9,13,48*,10
Cc1ccc(OCc2nc(C)c(C(=O)NCC3CCCO3)s2)cc1 (stereo not drawn),-7,-11,-22,-5
Cc1cccc(CNC(=O)C2CCCN(S(=O)(=O)Cc3ccccc3Cl)C2)c1 (stereo not drawn),5,22,39*,0
Cc1csc2ncc(C(=O)N3CCN(c4ccccc4F)CC3)c(=O)n12,38*,-8,-17,-9
CC(C)c1nc(CN2CCN(c3ccccc3)CC2)cc(=O)[nH]1,4,2,15,5
CCCCCCCCCC(CCCCCCCCCC(=O)O)O[C@H]1O[C@@H](COC(C)=O)[C@H](O)[C@@H](OC(=O)CC(=O)O)[C@H]1O (stereo partly drawn),21,33*,47*,35*
COc1ccc(-n2nnnc2CN2CCN(S(=O)(=O)c3ccc(F)cc3)CC2)cc1,0,34*,2,-6
O=C(Cn1cncc(-c2nc(-c3ccccc3)cs2)c1=O)NC1CCCC1,30,67*,49*,36*
